Measurements as given in PubChem BioAssay (NCATS).
Records with an inconclusive call do not appear. The source made the active and inactive calls. Calls follow the shape of the dose curve; as a rule, active = well fitted curve in the direction sought with a large enough effect; inconclusive = small, poorly fitted or top-dose-only effect, or another doubt; inactive = no such curve, though single readings can be large; an effect the other way counts as inactive or inconclusive.

What was measured:
[1] = Cellular Toxicity (caspase-3) SK-N-SH (AID 661); settings: SK-N-SH caspase-3 activation, qHTS, DMSO as zero, staurosporine as full; series mostly up to 91.7 µM;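 also: cells exposed to compound for 16 hours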
Procedure, shortened: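 Caspase 3/7 activation was read by luminogenic substrate cleavage after 16 hour treatment of SK-N-SH cells. Signal was scaled between DMSO and 10 uM staurosporine, and concentration-response data were fitted with the Hill equation for AC50.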

[2] = Cellular Toxicity (caspase-3) H-4-II-E (AID 663); settings: H-4-II-E rat hepatoma, scaled: DMSO 0%, 100 µM tamoxifen 100%; at 92.2 µM (top of the series);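 also: cells exposed to compound for 16 hr before readout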
Procedure, shortened: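 Caspase 3/7 activation measured in H-4-II-E cells in complete culture medium after 16 hr treatment at 37 °C, using luciferase-coupled substrate readout; AC50 values come from Hill-equation fits of normalized concentration-response data.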

[3] = Cellular Toxicity (caspase-3) Hek293 (AID 664); settings: HEK293 caspase-3 activation, DMSO = 0%, 100 µM tamoxifen = 100%; at 92.2 µM (top of the series);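 also: cells exposed to compound for 16 h at 37 °C before readout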
Procedure, shortened: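 Concentration-response qHTS: caspase 3/7 activation measured by luminescent aminoluciferin substrate cleavage after 16 h compound exposure of Hek 293 cells. AC50 from Hill equation, with DMSO as basal and 100 uM tamoxifen as 100%.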

[4] = Cellular Toxicity (caspase-3) N2a (AID 665); settings: N2a cells, luminescence, normalized: DMSO 0%, 10 µM staurosporine 100%; series mostly up to 92.2 µM;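 also: compound exposure lasted 16 h at 37 °C before readout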
Procedure, shortened: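 Caspase-3/7 activation measured as luminescence from Caspase-Glo reagent (1 h, room temperature) after 16 h compound exposure of mouse N2a cells. AC50 values from Hill-equation concentration-response, scaled between DMSO and 10 uM staurosporine.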

[5] = Cellular Toxicity (caspase-3) NIH 3T3 (AID 666); settings: NIH 3T3 caspase-3 activation, apoptosis/toxicity, 0% DMSO, 100% is 100 µM tamoxifen; series mostly up to 92.2 µM;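 also: caspase signal read after 16 h compound exposure; 0% = DMSO basal and 100% = 100 µM tamoxifen stimulation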
Procedure, shortened: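 Caspase-Glo 3/7 luminescence reported caspase activation in 1000 NIH 3T3 cells/well after 16 h compound exposure at 37 C. DMSO set basal and 100 uM tamoxifen set 100% stimulation; concentration-response modeled with the Hill equation for AC50.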

[6] = Cellular Toxicity (caspase-3) Renal Proximal Tubule (AID 667); settings: renal proximal tubule cells, primary cells freshly taken from rat; Potency: caspase-3 activation; series mostly up to 91.7 µM;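 also: cells exposed to compound for 16 hours at 37 °C before detection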
Procedure, shortened: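 AC50 derived by standard Hill fit of concentration-response data, normalized between DMSO basal and 10 uM staurosporine as 100% stimulation. Cells: primary rat kidney proximal tubule, 16 h treatment at 37 °C.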

[7] = biological target: Cytochrome P450 3A4 (Homo sapiens) (UniProt P08684); assay: qHTS Assay for Activators of Cytochrome P450 3A4 (AID 885); settings: recombinant CYP3A4, Luciferin-PPXE luminescence, 60 min; series mostly up to 57.1 µM; also: nearly all actives have a fitted effect of over 65% in size
Cytochrome P450 3A4 (Homo sapiens), sequence (P08684 whole entry, looked up): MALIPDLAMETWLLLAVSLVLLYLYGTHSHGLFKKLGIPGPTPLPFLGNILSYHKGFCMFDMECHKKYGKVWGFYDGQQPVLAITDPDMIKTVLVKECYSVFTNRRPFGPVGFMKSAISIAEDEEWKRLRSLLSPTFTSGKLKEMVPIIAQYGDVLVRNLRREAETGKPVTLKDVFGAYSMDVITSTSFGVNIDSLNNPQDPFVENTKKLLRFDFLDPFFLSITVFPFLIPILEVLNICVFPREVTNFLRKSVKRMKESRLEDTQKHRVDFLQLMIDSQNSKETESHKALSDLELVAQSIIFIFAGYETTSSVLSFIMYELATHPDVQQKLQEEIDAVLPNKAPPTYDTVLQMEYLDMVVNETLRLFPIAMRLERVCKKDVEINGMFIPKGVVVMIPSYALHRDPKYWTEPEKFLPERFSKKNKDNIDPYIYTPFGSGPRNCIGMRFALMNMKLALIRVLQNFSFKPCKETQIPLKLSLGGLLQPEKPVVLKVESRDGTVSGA
Procedure, shortened: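 Luminescent readout of luciferin formed from 25 uM Luciferin-PPXE (KM level) by 20 nM CYP3A4 in 200 mM KPO4, with 60 min NADPH-driven reaction at room temperature after 10 min compound exposure. Ketoconazole (57 uM) defined 100% inhibition.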

[8] = Cell Viability - LYMP2-001 (AID 921); settings: LYMP2-001 lymphoblastoid cell viability; series mostly up to 92.2 µM;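 also: 0% = DMSO only and full inhibition = tetraoctylammonium bromide control wells; nearly all actives have a fitted effect of over 70% in size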
Procedure, shortened: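 Steps: seed 2500 lymphoblastoid cells/well; 5 hr, 37 C; add compound; 24 hr, 37 C; CellTiter-Glo reagent, 30 min room temperature; read luminescence. Concentration-response modeled by Hill equation for AC50.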

[9] = MultiTox-Fluor Cytotoxicity Assay - LYMP1-001 - Dead Cells (AID 946); settings: LYMP1-001 lymphoblastoid cells, dead-cell protease fluorescence; series mostly up to 92.2 µM
Procedure, shortened: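 Cytotoxicity as increased dead-cell protease fluorescence (bis-AAF-R110, 485/520 nm), read 60 min after MultiTox-Fluor reagent. Human lymphoblastoid line exposed 16 h; Hill-fitted AC50, with DMSO as 0% and 15 uM tetraoctylammonium bromide as 100%.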

[10] = MultiTox-Fluor Cytotoxicity Assay - LYMP1-001 - Live Cells (AID 947); settings: LYMP1-001 lymphoblastoid cells, live-cell protease fluorescence viability; series mostly up to 92.2 µM;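 also: 0% = DMSO only and full inhibition = tetraoctylammonium bromide control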
[11] = Cell Viability - LYMP1-002 - Assay at 16 hr (AID 948); settings: LYMP1-002 lymphoblastoid cell viability; series mostly up to 92.2 µM;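 also: 0% = DMSO alone and full effect = 92 µM tetraoctylammonium bromide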
Procedure, shortened: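 Seed 2500 LYMP1-002 cells per well in complete medium and hold 5 hr at 37 C. Add compound across a concentration series and incubate 16 hr at 37 C. Add CellTiter-Glo, wait 30 min at room temperature, read luminescence.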

[12] = MultiTox-Fluor Cytotoxicity Assay - LYMP1-002 - Live Cells (AID 955); settings: LYMP1-002 lymphoblastoid live-cell protease fluorescence viability; series mostly up to 46.1 µM;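 also: cells exposed to compound for 16 hours; % is scaled to controls: 0 for no effect and ±100 for the full control effect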
Procedure, shortened: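 After 16 h compound exposure at 37 C, live LYMP1-002 lymphoblastoid cells (2500/well) were quantified by cleavage of cell-permeant GF-AFC substrate, read at 405/510 nm after 60 min. Concentration-response fitted with Hill equation for AC50.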

[13] = MultiTox-Fluor Cytotoxicity Assay - LYMP1-003 - Live Cells (AID 962); settings: LYMP1-003 lymphoblastoid cells, MultiTox-Fluor live-cell protease fluorescence; series mostly up to 92.2 µM;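 also: cells exposed to compound for 16 hours at 37 °C; 0% = DMSO only and full loss = 92 µM tetraoctylammonium bromide; cytotoxic hits lower the live-cell protease signal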
Procedure, shortened: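 Live-cell protease activity (GF-AFC substrate, 405/510 nm, 60 min at room temperature) after 16 h, 37 C compound exposure of human lymphoblastoid LYMP1-003 cells; concentration-response fitted to the Hill equation for AC50.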

[14] = Cell Viability - LYMP1-003 - Assay at 24 hr (AID 963); settings: LYMP1-003 lymphoblastoid cell viability; series mostly up to 92.2 µM;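 also: plate controls were DMSO only for no effect and tetraoctylammonium bromide positive control for full effect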
Procedure, shortened: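 Concentration-response qHTS: ATP loss measured by CellTiter-Glo luminescence after 24 h compound exposure at 37 C. Cells were LYMP1-003 human lymphoblastoid, 2500 per well. AC50 derived via standard Hill equation modeling.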

[15] = Cell Viability - LYMP1-003 - Assay at 40 hr (AID 964); settings: LYMP1-003 lymphoblastoid viability; series mostly up to 92.2 µM; also: % is scaled to controls: 0 for no effect and ±100 for the full control effect; nearly all actives have a fitted effect of over 60% in size
Procedure, shortened: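 Viability is taken as cellular ATP, read by CellTiter-Glo luminescence after 40 h of compound exposure at 37 C. Cells: human lymphoblastoid line LYMP1-003 at 2500/well; AC50 values derived by Hill-equation fitting of concentration-response data.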

[16] = Cell Viability - LYMP2-003 (AID 965); settings: LYMP2-003 lymphoblastoid cell viability; series mostly up to 92.2 µM;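 also: cells exposed to compounds for 24 h before reading; 0% = DMSO only and full effect = 92 µM tetraoctylammonium bromide; nearly all actives have a fitted effect of over 50% in size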
Procedure, shortened: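 Seed 2500 lymphoblastoid cells/well; incubate 5 hr, 37 C; add compounds; incubate 24 hr, 37 C; add CellTiter-Glo, 30 min RT; read luminescence. AC50 from Hill fit.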

[17] = biological target: Cytochrome P450 3A4 (Homo sapiens) (UniProt P08684); assay: qHTS Assay for Inhibitors and Substrates of Cytochrome P450 3A4 (AID 884); settings: recombinant CYP3A4, Luciferin-PPXE luminescence; series mostly up to 57.1 µM; also: % is scaled to controls: 0 for no effect and ±100 for the full control effect; nearly all actives have a fitted effect of over 50% in size
Procedure, shortened: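 Luminescent readout of luciferin produced by CYP3A4 (20 nM) dealkylation of Luciferin-PPXE, 25 uM (its KM). NADPH-driven reaction ran 60 min at RT after 10 min compound preincubation; data scaled to 57 uM ketoconazole as 100% inhibition.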

[18] = MultiTox-Fluor Cytotoxicity Assay - LYMP1-002 - Dead Cells (AID 960); settings: LYMP1-002 lymphoblastoid cells, dead-cell protease fluorescence; series mostly up to 46.1 µM; also: nearly all actives have a fitted effect of over 60% in size
Procedure, shortened: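 Dead-cell fluorescence (Ex/Em 485/520) after 16 h compound exposure at 37 C of LYMP1-002 lymphoblastoid cells in complete medium; AC50 by Hill equation, with data scaled between DMSO and 15 uM tetraoctylammonium bromide.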

[19] = MultiTox-Fluor Cytotoxicity Assay - LYMP1-003 - Dead Cells (AID 961); settings: LYMP1-003 lymphoblastoid cells, dead-cell protease fluorescence; series mostly up to 92.2 µM; also: nearly all actives have a fitted effect of over 70% in size
Procedure, shortened: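 Dead-cell protease release, detected as bis-AAF-R110 fluorescence at 485/520 nm, was measured in LYMP1-003 cells after 16 h compound treatment at 37 C. AC50 values came from Hill-modeled qHTS curves normalized to DMSO (0%) and 15 uM tetraoctylammonium bromide (100%).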

COc1cccc2sc(N)nc12
inactive: outcome [1] | caspase-3 activation [2] 0.718% | caspase-3 activation [3] -1.25% | outcome [4] | outcome [5] | Potency [6] | outcome [7] | Potency [8] | outcome [9] | outcome [10] | outcome [11] | outcome [12] | Potency [13] | Potency [14] | Potency [15] | Potency [16]

O=C(O)c1cc(Cl)cc(Cl)c1
inactive: outcome [1] | caspase-3 activation [2] -0.143% | caspase-3 activation [3] 1.27% | outcome [4] | outcome [5] | Potency [6] | Potency [17] | Potency [8] | outcome [9] | outcome [10] | outcome [11] | outcome [12] | outcome [18] | Potency [19] | Potency [13] | Potency [14] | Potency [15]

CCC(O)C(C)(C)C (stereo not drawn)
inactive: outcome [1] | caspase-3 activation [2] -0.43% | caspase-3 activation [3] 1.79% | outcome [5] | Potency [6] | Potency [17] | Potency [8] | outcome [9] | outcome [10] | outcome [11] | outcome [12] | outcome [18] | Potency [19] | Potency [13] | Potency [14] | Potency [15] | Potency [16]

C=C(C)C1CC=C(C)C(OC(C)=O)C1 (stereo not drawn)
inactive: outcome [1] | caspase-3 activation [2] 2.65% | caspase-3 activation [3] 1.35% | outcome [4] | outcome [5] | Potency [6] | Potency [17] | Potency [8] | outcome [9] | outcome [10] | outcome [11] | outcome [12] | outcome [18] | Potency [13] | Potency [14] | Potency [15] | Potency [16]

NC=O
inactive: outcome [1] | caspase-3 activation [2] 0.414% | caspase-3 activation [3] -1.11% | outcome [4] | outcome [5] | Potency [6] | Potency [17] | Potency [8] | outcome [9] | outcome [10] | outcome [11] | outcome [12] | outcome [18] | Potency [19] | Potency [13] | Potency [14] | Potency [15] | Potency [16]

Cc1ccc(C)c(N)c1
inactive: outcome [1] | caspase-3 activation [2] 3.4% | caspase-3 activation [3] 3.4% | outcome [4] | outcome [5] | Potency [6] | Potency [17] | Potency [8] | outcome [9] | outcome [11] | outcome [12] | Potency [13] | Potency [14] | Potency [15] | Potency [16]

O=Cc1cccc(Br)c1
inactive: outcome [1] | caspase-3 activation [2] 2.2% | caspase-3 activation [3] 4.91% | outcome [4] | outcome [5] | Potency [6] | Potency [17] | Potency [8] | outcome [9] | outcome [11] | outcome [12] | outcome [18] | Potency [19] | Potency [13] | Potency [14] | Potency [15] | Potency [16]

O=Cc1ccc(CO)o1
inactive: outcome [1] | caspase-3 activation [2] 1.58% | caspase-3 activation [3] -1.08% | outcome [5] | Potency [6] | Potency [17] | Potency [8] | outcome [9] | outcome [10] | outcome [11] | outcome [12] | outcome [18] | Potency [19] | Potency [13] | Potency [14] | Potency [15] | Potency [16]

Cc1nc2ccc(Cl)cc2[nH]1
inactive: outcome [1] | caspase-3 activation [2] 0.101% | caspase-3 activation [3] -1.32% | outcome [4] | outcome [5] | Potency [6] | Potency [17] | Potency [8] | outcome [9] | outcome [10] | outcome [11] | outcome [12] | outcome [18] | Potency [19] | Potency [13] | Potency [14] | Potency [15] | Potency [16]

c1ccc2[nH]cnc2c1
inactive: outcome [1] | caspase-3 activation [2] -0.984% | caspase-3 activation [3] -0.791% | outcome [4] | outcome [5] | Potency [6] | Potency [17] | Potency [8] | outcome [9] | outcome [11] | outcome [12] | outcome [18] | Potency [19] | Potency [13] | Potency [14] | Potency [15]
